PubChem BioAssay AID1376 (SRMLSC, 2008)
About 530 (0.24%) of roughly 220,000 compounds were called active. Rule as the data show it: active = inhibition above about 13%; inconclusive = no clear call, values can overlap the other calls; inactive = below that. This excerpt belongs to a sample that is enriched for actives. Entries with a potency or affinity are not part of this list.

Biological target: Bifunctional protein GlmU (Mycobacterium tuberculosis (strain ATCC 25618 / H37Rv)) (UniProt P9WMN3)
Assay: inhibition of mycobacterial GlmU enzyme – biochemical, glucosamine-1-phosphate acetyltransferase (AID 1376);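 also: 0% = complete reaction with vehicle and 100% = reaction without substrate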
Details: M. tuberculosis GlmU acetyltransferase enzyme assay; active compounds read high;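 tested at 30 µM in the primary screen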

Chain of Bifunctional protein GlmU (Mycobacterium tuberculosis (strain ATCC 25618 / H37Rv)) (P9WMN3 whole entry, looked up): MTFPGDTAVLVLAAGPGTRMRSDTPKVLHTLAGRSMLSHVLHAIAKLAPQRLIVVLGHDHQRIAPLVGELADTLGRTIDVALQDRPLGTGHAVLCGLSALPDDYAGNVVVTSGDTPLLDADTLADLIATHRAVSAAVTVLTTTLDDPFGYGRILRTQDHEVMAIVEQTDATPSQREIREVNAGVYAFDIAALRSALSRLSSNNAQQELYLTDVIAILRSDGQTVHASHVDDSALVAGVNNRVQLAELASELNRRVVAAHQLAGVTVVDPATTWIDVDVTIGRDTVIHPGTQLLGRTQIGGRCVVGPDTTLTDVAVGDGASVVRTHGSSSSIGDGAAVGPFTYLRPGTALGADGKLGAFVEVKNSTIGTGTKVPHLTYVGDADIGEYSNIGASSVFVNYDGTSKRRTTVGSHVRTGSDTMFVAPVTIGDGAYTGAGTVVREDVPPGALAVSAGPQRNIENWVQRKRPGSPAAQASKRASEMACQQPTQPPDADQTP

Row | SMILES | inhibition
1 | Cc1ccc(N/C=C(/C#N)c2ccsc2)cc1 | 1.11% (inactive)
2 | CCNC(=O)Oc1ccc[nH]c1=O | 6.02% (inactive)
3 | O=C(NC1CCCCC1)Oc1cc2oc(=O)sc2cc1Br | -0.42% (inactive)
4 | NC(=O)c1ccccc1NC(=O)CS(=O)(=O)Cc1ccccc1 | 14.6% (active)
5 | CC(Nc1nc(-c2ccc3c(c2)NC(=O)CO3)cs1)c1ccccc1 (configuration not stated) | -7.09% (inactive)
6 | CCCC(=O)NNc1cc(=O)c2c(=O)n(C)c(=O)n(C)c2[nH]1 | -0.71% (inactive)
7 | Cc1ccc(C(=O)C(OC(=O)CCC(=O)Nc2cccc(C)c2)c2ccccc2)cc1 (configuration not stated) | 14.9% (active)
8 | COc1ccc(N=c2ssnc2Cl)cc1 | 5.49% (inactive)
9 | O=C(Nc1ccc(N2CCOCC2)cc1)Nc1ccc2nc(-c3ccco3)c(-c3ccco3)nc2c1 | -3.2% (inactive)
10 | CC(C)(Cc1ccc(O)cc1)NC(=O)CC(=O)N/N=C/c1ccc([N+](=O)[O-])cc1 | -2.21% (inactive)
11 | O=C(NCC1CCCO1)c1nc2c(nnn2Cc2ccccc2Cl)c(=O)[nH]1 (configuration not stated) | -1.69% (inactive)
12 | O=C(/C=C/NNC(=O)c1ccc(Br)cc1)c1ccccc1 | -0.31% (inactive)
13 | CCS(=O)(=O)Nc1ccc(C2=NN(C(=S)Nc3ccccc3)C(c3ccco3)C2)cc1 (configuration not stated) | -0.65% (inactive)
14 | CCCc1cc(NCC2CCCO2)n2c(nc3ccccc32)c1C#N (configuration not stated) | 7.14% (inactive)
15 | CC(C)(C)c1ccc(Oc2ccc(NC(=O)c3cccs3)cn2)cc1 | -0.97% (inactive)
16 | COC(=O)c1nnn(-c2nc(N3CCOCC3)nc(N3CCOCC3)n2)c1C | 0.09% (inactive)
17 | O=C(N/N=C/C=C/c1ccc(Br)cc1)C(O)c1ccccc1 (configuration not stated) | -4.11% (inactive)
18 | N#CC1=C(N)N(c2ccccc2)C2=C(C(=O)CCC2)C1c1cccs1 (configuration not stated) | 2.47% (inactive)
19 | O=C1NC(=O)N(Cc2ccccc2Cl)C(=O)/C1=C/c1cccs1 | 1.69% (inactive)
20 | COc1ccc(NS(=O)(=O)c2cccc(C(=O)NNC(=O)NCCCl)c2)cc1 | -0.61% (inactive)
21 | COc1ccccc1OCc1ccc(C(=O)NCC2CCCO2)o1 (configuration not stated) | 1.7% (inactive)

Row | SMILES | inhibition
22 | COC(=O)Nc1ccc(S(=O)(=O)NCCCCCC(=O)O)cc1 | -5.41% (inactive)
23 | COc1ccc(-c2ccc(-c3noc(-c4ccccc4)n3)c(OC)n2)cc1 | 6.47% (inactive)
24 | O=C1CCCC(O)=C1N=Nc1ccc2c(c1)OCO2 | 1.81% (inactive)
25 | CCSc1ccccc1C(=O)NC1CCCCC1 | 2.94% (inactive)
26 | Cc1ccc2cc(CN(CCCN3CCOCC3)C(c3nnnn3Cc3ccco3)C(C)C)c(=O)[nH]c2c1C (configuration not stated) | -1.48% (inactive)
27 | CCc1ccc(Nc2nc3ccccc3c(=O)s2)cc1 | -0.12% (inactive)
28 | Cc1cc(N2CCC(C(=O)NC3CC3)CC2)nc(-c2ccccc2)n1 | 1.37% (inactive)
29 | CC(=O)c1ccc(N2CCN(C(=S)Nc3ccccc3F)CC2)cc1 | -4.01% (inactive)
30 | Cn1c(=O)c([N+](=O)[O-])c(NCc2ccc3c(c2)OCO3)c2ccccc21 | 0.57% (inactive)
31 | CC(C)OC(=O)CSc1nc(N)c(C#N)c(-c2ccco2)c1C#N | -3.1% (inactive)
32 | CCc1cc2c(SCC(=O)c3ccccc3)ncnc2s1 | -3.16% (inactive)
33 | Cc1cc(=O)oc2cc(OCC#N)ccc12 | -3.06% (inactive)
34 | CCn1c(=O)c2c(nc3n2CCN3c2ccccc2)n(C)c1=O | -6.14% (inactive)
35 | O=C(O)c1cc(O)ccc1-c1ccc(O)cc1 | 0.42% (inactive)
36 | O=c1[nH]c(CSc2ncc(C(F)(F)F)cc2Cl)nc2cc(C(F)(F)F)ccc12 | -1.09% (inactive)
37 | COc1ccc(OC)c(-c2c3cc(O)c(=O)cc-3oc3cc(O)c(O)cc23)c1 | 14.7% (active)
38 | CN(C)CCCOc1cccc(Oc2ccccc2)c1 | -1.51% (inactive)
39 | O=S1(=O)c2ccccc2N=NN1Cc1ccc(Cl)cc1 | 8.76% (inactive)
40 | O=C(Cc1c[nH]c2ccccc12)Nc1nccs1 | 3.72% (inactive)
41 | Cc1ccc2c(c1)sc1nc(=O)n(-c3cccc(Cl)c3)c(=O)n12 | 38.6% (active)
42 | O=C(NCC(c1cccnc1)N1CCN(c2ccccc2F)CC1)OCc1ccccc1 (configuration not stated) | -3.82% (inactive)

Row | SMILES | inhibition
43 | O=S(=O)(Nc1ccc2c(c1)oc1ccccc12)N1CCCC1 | 5.63% (inactive)
44 | N#C/C(=C\c1ccc(Sc2ccccc2)o1)c1nc2ccccc2[nH]1 | -4.05% (inactive)
45 | O=C1CCN(Cc2ccccc2)S(=O)(=O)c2ccccc21 | 1.98% (inactive)
46 | CCc1ccc(NC(=O)CSCCN2C(=O)c3ccccc3C2=O)cc1 | -2.41% (inactive)
47 | CC(CCc1ccccc1)NC(=O)C1CCCN(c2nnc(-n3cccc3)s2)C1 (configuration not stated) | 7.96% (inactive)
48 | CCC(=O)NC1=C(Cl)C(=O)C(NC(=O)CC)=C(Cl)C1=O | 15.5% (active)
49 | Cc1cc(N2CCN(Cc3nc(-c4ccc(F)cc4)oc3C)CC2)cc(C)n1 | -0.06% (inactive)
50 | Cn1c2ccccc2c2cc(C(=O)N3CCN(CCO)CC3)sc21 | 12.8% (active)
51 | CC1=NN(c2ccccc2)C(=O)/C1=C/c1c(O)n(-c2ccc(F)cc2)[nH]c1=O | 7.97% (inactive)
52 | CCCCNC(=O)CNC(=S)N(Cc1ccccc1)Cc1cccs1 | 4.12% (inactive)
53 | CCn1c(-c2ccccc2)ccc(C#N)c1=O | 14.1% (active)
54 | COc1ccc(NC(=O)N2CCCC2C(=O)NCc2ccc(C)cc2)cc1 (configuration not stated) | 1.15% (inactive)
55 | CC1=C(C/C(C)=C/c2ccccc2)/C(=C/CO)[C@H](O)[C@](C)(O)C12CC2 | 13.9% (active)
56 | CCOc1c(C#N)c(C#N)c2nc(C)cc(C)n12 | -3.28% (inactive)
57 | COC(=O)C(C(=O)OC)c1ncccc1[N+](=O)[O-] | 3.41% (inactive)
58 | Cc1ccc(S(=O)(=O)N2CCCOC2CNC(=O)C(=O)NC2CCCCC2)cc1 (configuration not stated) | -5.78% (inactive)
59 | CCN(CC)C(=O)c1ccc2c(c1)C1C(Cl)C(Sc3ccccc3[N+](=O)[O-])CC1C(C(=O)O)N2 (configuration not stated) | -0.47% (inactive)
60 | CCOC(=O)c1cnc2c(c(C)nn2C)c1Oc1ccccc1F | 3.91% (inactive)
61 | CC(C)N(Cc1ccccc1)C(=O)Cn1c(=O)cnc2ccccc21 | -0.29% (inactive)
62 | CCN(CC)c1ccc(/C=N/N=C(c2ccccc2)c2ccccc2)c(O)c1 | 6.73% (inactive)
